# Test results from the supplement of paper PMC9694430.
# Counter-ions that a name gives are not always drawn.
# What was measured:
# Test in all cases: thermal shift delta Tm vs DMSO control; higher = stronger stabilization (binding)
# Conditions in all cases: 12.5 µM; protein concentration 2 µM
# LOC_OS02G45750-cb003 = tested on: LOC_OS02G45750-cb003
# Summary of the method: (§1)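 The melting temperature shift given here is a triplicate mean, measured against protein that received only DMSO. Melting temperatures came from Boltzmann fits of differential scanning fluorimetry data on E. coli-expressed, purified rice kinase domain constructs. Each 19.5 μl well contained 2 μM kinase, 100 mM potassium phosphate pH 7.5, 150 mM NaCl, 10% glycerol, 5 × SYPRO Orange and compound in DMSO. Plates were scanned from 25°C to 95°C at 0.05°C/s.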
# LOC_OS02G54510-cb004 = tested on: LOC_OS02G54510-cb004
# Summary of the method: as §1
# LOC_OS03G04050-cb001 = tested on: LOC_OS03G04050-cb001
# Summary of the method: as §1
# LOC_OS03G12390-cb001 = tested on: LOC_OS03G12390-cb001
# Summary of the method: as §1
# LOC_OS03G27990-cb004 = tested on: LOC_OS03G27990-cb004
# Summary of the method: as §1
# LOC_OS03G50450-cb001 = tested on: LOC_OS03G50450-cb001
# Summary of the method: as §1
# LOC_OS03G50810-cb003 = tested on: LOC_OS03G50810-cb003
# Summary of the method: as §1
# LOC_OS04G35114-cb001 = tested on: LOC_OS04G35114-cb001
# Summary of the method: as §1
# LOC_OS04G38480-cb003 = tested on: T1, LOC_OS04G38480-cb003
# T1 sequence (whole entry): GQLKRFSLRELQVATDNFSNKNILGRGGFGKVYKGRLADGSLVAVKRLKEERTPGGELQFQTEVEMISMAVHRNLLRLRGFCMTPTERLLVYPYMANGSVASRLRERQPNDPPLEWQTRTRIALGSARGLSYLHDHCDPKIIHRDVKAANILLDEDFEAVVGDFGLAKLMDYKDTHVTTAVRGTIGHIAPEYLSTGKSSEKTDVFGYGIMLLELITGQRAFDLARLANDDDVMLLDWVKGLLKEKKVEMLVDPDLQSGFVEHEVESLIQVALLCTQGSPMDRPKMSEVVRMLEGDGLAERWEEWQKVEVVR
# Summary of the method: as §1
# LOC_OS04G41100-cb001 = tested on: T2, LOC_OS04G41100-cb001
# T2 sequence (whole entry): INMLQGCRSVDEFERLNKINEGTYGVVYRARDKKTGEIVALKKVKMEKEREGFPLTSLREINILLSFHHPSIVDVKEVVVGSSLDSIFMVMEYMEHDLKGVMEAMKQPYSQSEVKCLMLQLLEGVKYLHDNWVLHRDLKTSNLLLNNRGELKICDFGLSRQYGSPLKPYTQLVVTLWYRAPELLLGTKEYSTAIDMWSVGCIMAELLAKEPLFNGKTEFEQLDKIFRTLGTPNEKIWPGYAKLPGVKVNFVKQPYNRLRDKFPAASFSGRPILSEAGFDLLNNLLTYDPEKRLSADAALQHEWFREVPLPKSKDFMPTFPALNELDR
# Summary of the method: as §1
compound,measurement,setting,value
"COc1cc(F)c(F)c(Nc2ccc(I)cc2F)c1NS(=O)(=O)C1(C[C@H](O)CO)CC1 [Refametinib (RDEA119, Bay 86-9766)]",thermal shift delta Tm,LOC_OS02G45750-cb003,0.64 °C
same,thermal shift delta Tm,LOC_OS02G54510-cb004,0.25 °C
same,thermal shift delta Tm,LOC_OS03G04050-cb001,0.61 °C
same,thermal shift delta Tm,LOC_OS03G12390-cb001,0.09 °C
same,thermal shift delta Tm,LOC_OS03G27990-cb004,0.41 °C
same,thermal shift delta Tm,LOC_OS03G50450-cb001,0.71 °C
same,thermal shift delta Tm,LOC_OS03G50810-cb003,0.41 °C
same,thermal shift delta Tm,LOC_OS04G35114-cb001,0.19 °C
same,thermal shift delta Tm,LOC_OS04G38480-cb003,0.79 °C
same,thermal shift delta Tm,LOC_OS04G41100-cb001,0.72 °C
Cc1ccc(F)c(NC(=O)Nc2ccc(-c3cccc4[nH]nc(N)c34)cc2)c1 [Linifanib (ABT-869)],thermal shift delta Tm,LOC_OS02G45750-cb003,0.85 °C
same,thermal shift delta Tm,LOC_OS02G54510-cb004,-0.22 °C
same,thermal shift delta Tm,LOC_OS03G04050-cb001,0.3 °C
same,thermal shift delta Tm,LOC_OS03G12390-cb001,3.38 °C
same,thermal shift delta Tm,LOC_OS03G27990-cb004,1.2 °C
same,thermal shift delta Tm,LOC_OS03G50450-cb001,0.4 °C
same,thermal shift delta Tm,LOC_OS03G50810-cb003,0.8 °C
same,thermal shift delta Tm,LOC_OS04G35114-cb001,2.54 °C
same,thermal shift delta Tm,LOC_OS04G38480-cb003,0.22 °C
same,thermal shift delta Tm,LOC_OS04G41100-cb001,1.77 °C
CN1CCCN(C(=O)c2cccc(-c3ccc(/C=C4/C(=O)Nc5ccc(Cl)cc54)o3)c2)CC1,thermal shift delta Tm,LOC_OS02G45750-cb003,5.04 °C
same,thermal shift delta Tm,LOC_OS02G54510-cb004,0.59 °C
same,thermal shift delta Tm,LOC_OS03G04050-cb001,0.65 °C
same,thermal shift delta Tm,LOC_OS03G12390-cb001,3.37 °C
same,thermal shift delta Tm,LOC_OS03G27990-cb004,1.12 °C
same,thermal shift delta Tm,LOC_OS03G50450-cb001,0.49 °C
same,thermal shift delta Tm,LOC_OS03G50810-cb003,2.85 °C
same,thermal shift delta Tm,LOC_OS04G35114-cb001,4.61 °C
same,thermal shift delta Tm,LOC_OS04G38480-cb003,2.24 °C
same,thermal shift delta Tm,LOC_OS04G41100-cb001,1.74 °C
CC(C)(C)NS(=O)(=O)c1cncc(-c2cc(F)c3nc(N)nn3c2)c1,thermal shift delta Tm,LOC_OS02G45750-cb003,0.74 °C
same,thermal shift delta Tm,LOC_OS02G54510-cb004,0.24 °C
same,thermal shift delta Tm,LOC_OS03G04050-cb001,0.64 °C
same,thermal shift delta Tm,LOC_OS03G12390-cb001,0.19 °C
same,thermal shift delta Tm,LOC_OS03G27990-cb004,0.94 °C
same,thermal shift delta Tm,LOC_OS03G50450-cb001,0.53 °C
same,thermal shift delta Tm,LOC_OS03G50810-cb003,0.4 °C
same,thermal shift delta Tm,LOC_OS04G35114-cb001,0.87 °C
same,thermal shift delta Tm,LOC_OS04G38480-cb003,0.98 °C
same,thermal shift delta Tm,LOC_OS04G41100-cb001,0.29 °C
CC(C)(C#N)c1ccc(N2C(=O)OCc3cnc4ccc(-c5cnc6ccccc6c5)cc4c32)cc1,thermal shift delta Tm,LOC_OS02G45750-cb003,0.62 °C
same,thermal shift delta Tm,LOC_OS02G54510-cb004,0.01 °C
same,thermal shift delta Tm,LOC_OS03G04050-cb001,0.55 °C
same,thermal shift delta Tm,LOC_OS03G12390-cb001,0.2 °C
same,thermal shift delta Tm,LOC_OS03G27990-cb004,0.32 °C
same,thermal shift delta Tm,LOC_OS03G50450-cb001,0.21 °C
same,thermal shift delta Tm,LOC_OS03G50810-cb003,0.32 °C
same,thermal shift delta Tm,LOC_OS04G35114-cb001,1.01 °C
same,thermal shift delta Tm,LOC_OS04G38480-cb003,0.8 °C
same,thermal shift delta Tm,LOC_OS04G41100-cb001,0.2 °C
N=C(N)NC(=N)NCCc1ccccc1 [Phenformin HCl],thermal shift delta Tm,LOC_OS02G45750-cb003,0.17 °C
same,thermal shift delta Tm,LOC_OS02G54510-cb004,-0.29 °C
same,thermal shift delta Tm,LOC_OS03G04050-cb001,0.17 °C
same,thermal shift delta Tm,LOC_OS03G12390-cb001,-0.23 °C
same,thermal shift delta Tm,LOC_OS03G27990-cb004,0.15 °C
same,thermal shift delta Tm,LOC_OS03G50450-cb001,0.26 °C
same,thermal shift delta Tm,LOC_OS03G50810-cb003,0.78 °C
same,thermal shift delta Tm,LOC_OS04G35114-cb001,-0.12 °C
same,thermal shift delta Tm,LOC_OS04G38480-cb003,0.97 °C
same,thermal shift delta Tm,LOC_OS04G41100-cb001,-0.08 °C
Cc1cc(N2CCOCC2)cc2[nH]c(-c3c(NC[C@@H](O)c4cccc(Cl)c4)cc[nH]c3=O)nc12,thermal shift delta Tm,LOC_OS02G45750-cb003,3.33 °C
same,thermal shift delta Tm,LOC_OS02G54510-cb004,2.85 °C
same,thermal shift delta Tm,LOC_OS03G04050-cb001,0.49 °C
same,thermal shift delta Tm,LOC_OS03G12390-cb001,5.81 °C
same,thermal shift delta Tm,LOC_OS03G27990-cb004,1.27 °C
same,thermal shift delta Tm,LOC_OS03G50450-cb001,4.61 °C
same,thermal shift delta Tm,LOC_OS03G50810-cb003,3.54 °C
same,thermal shift delta Tm,LOC_OS04G35114-cb001,4.79 °C
same,thermal shift delta Tm,LOC_OS04G38480-cb003,-0.48 °C
same,thermal shift delta Tm,LOC_OS04G41100-cb001,0.77 °C
COc1cc2ncnc(Nc3ccc(Cl)cc3F)c2cc1OC,thermal shift delta Tm,LOC_OS02G45750-cb003,2.84 °C
same,thermal shift delta Tm,LOC_OS02G54510-cb004,0.95 °C
same,thermal shift delta Tm,LOC_OS03G04050-cb001,0.25 °C
same,thermal shift delta Tm,LOC_OS03G12390-cb001,2.87 °C
same,thermal shift delta Tm,LOC_OS03G27990-cb004,0.55 °C
same,thermal shift delta Tm,LOC_OS03G50450-cb001,0.36 °C
same,thermal shift delta Tm,LOC_OS03G50810-cb003,1.2 °C
same,thermal shift delta Tm,LOC_OS04G35114-cb001,7.37 °C
same,thermal shift delta Tm,LOC_OS04G38480-cb003,1.81 °C
same,thermal shift delta Tm,LOC_OS04G41100-cb001,0.5 °C
CCn1c(N)c(C(=O)NC)c(=O)c2ccc(C#CC(C)(O)COC)nc21 (stereo not given),thermal shift delta Tm,LOC_OS02G45750-cb003,1.5 °C
same,thermal shift delta Tm,LOC_OS02G54510-cb004,-0.18 °C
same,thermal shift delta Tm,LOC_OS03G04050-cb001,0.43 °C
same,thermal shift delta Tm,LOC_OS03G12390-cb001,1.63 °C
same,thermal shift delta Tm,LOC_OS03G27990-cb004,0.43 °C
same,thermal shift delta Tm,LOC_OS03G50450-cb001,0.79 °C
same,thermal shift delta Tm,LOC_OS03G50810-cb003,0.85 °C
same,thermal shift delta Tm,LOC_OS04G35114-cb001,1.56 °C
same,thermal shift delta Tm,LOC_OS04G38480-cb003,0.68 °C
same,thermal shift delta Tm,LOC_OS04G41100-cb001,0.29 °C
"CO[C@H]1C[C@@H]2CC[C@@H](C)[C@@](O)(O2)C(=O)C(=O)N2CCCC[C@H]2C(=O)O[C@H]([C@H](C)C[C@@H]2CC[C@@H](OP(C)(C)=O)[C@H](OC)C2)CC(=O)[C@H](C)/C=C(\C)[C@@H](O)[C@@H](OC)C(=O)[C@H](C)C[C@H](C)/C=C/C=C/C=C/1C [Ridaforolimus (Deforolimus, MK-8669)]",thermal shift delta Tm,LOC_OS02G45750-cb003,0.46 °C
same,thermal shift delta Tm,LOC_OS02G54510-cb004,-0.33 °C
same,thermal shift delta Tm,LOC_OS03G04050-cb001,0.25 °C
same,thermal shift delta Tm,LOC_OS03G12390-cb001,0.04 °C
same,thermal shift delta Tm,LOC_OS03G27990-cb004,0.01 °C
same,thermal shift delta Tm,LOC_OS03G50450-cb001,-0.11 °C
same,thermal shift delta Tm,LOC_OS03G50810-cb003,-0.15 °C
same,thermal shift delta Tm,LOC_OS04G35114-cb001,0.34 °C
same,thermal shift delta Tm,LOC_OS04G38480-cb003,0.98 °C
same,thermal shift delta Tm,LOC_OS04G41100-cb001,0.85 °C
COc1cc2c(cc1OC)[C@@H]1C(=O)c3ccc4c(c3O[C@@H]1CO2)C=CC(C)(C)O4 [Deguelin],thermal shift delta Tm,LOC_OS02G45750-cb003,0.46 °C
same,thermal shift delta Tm,LOC_OS02G54510-cb004,-0.02 °C
same,thermal shift delta Tm,LOC_OS03G04050-cb001,0.25 °C
same,thermal shift delta Tm,LOC_OS03G12390-cb001,-0.38 °C
same,thermal shift delta Tm,LOC_OS03G27990-cb004,0.07 °C
same,thermal shift delta Tm,LOC_OS03G50450-cb001,0.4 °C
same,thermal shift delta Tm,LOC_OS03G50810-cb003,0.24 °C
same,thermal shift delta Tm,LOC_OS04G35114-cb001,0.63 °C
same,thermal shift delta Tm,LOC_OS04G38480-cb003,1.39 °C
same,thermal shift delta Tm,LOC_OS04G41100-cb001,0.34 °C
